Experimental findings from PubChem BioAssay (EPA / NIEHS) are described below.

Each structure is given as a SMILES string. Records with an inconclusive call do not appear. The source made the active and inactive calls. Rule for the calls: active = hit-call score of the fitted dose curve at least 0.9, where 1 is the maximum; inconclusive = response in the unintended direction; inactive = score below 0.9.

Androgen Receptor/SRC-1 Co-activator, AR (gene 367), sequence (P10275 whole entry, looked up, the tested form may be a part): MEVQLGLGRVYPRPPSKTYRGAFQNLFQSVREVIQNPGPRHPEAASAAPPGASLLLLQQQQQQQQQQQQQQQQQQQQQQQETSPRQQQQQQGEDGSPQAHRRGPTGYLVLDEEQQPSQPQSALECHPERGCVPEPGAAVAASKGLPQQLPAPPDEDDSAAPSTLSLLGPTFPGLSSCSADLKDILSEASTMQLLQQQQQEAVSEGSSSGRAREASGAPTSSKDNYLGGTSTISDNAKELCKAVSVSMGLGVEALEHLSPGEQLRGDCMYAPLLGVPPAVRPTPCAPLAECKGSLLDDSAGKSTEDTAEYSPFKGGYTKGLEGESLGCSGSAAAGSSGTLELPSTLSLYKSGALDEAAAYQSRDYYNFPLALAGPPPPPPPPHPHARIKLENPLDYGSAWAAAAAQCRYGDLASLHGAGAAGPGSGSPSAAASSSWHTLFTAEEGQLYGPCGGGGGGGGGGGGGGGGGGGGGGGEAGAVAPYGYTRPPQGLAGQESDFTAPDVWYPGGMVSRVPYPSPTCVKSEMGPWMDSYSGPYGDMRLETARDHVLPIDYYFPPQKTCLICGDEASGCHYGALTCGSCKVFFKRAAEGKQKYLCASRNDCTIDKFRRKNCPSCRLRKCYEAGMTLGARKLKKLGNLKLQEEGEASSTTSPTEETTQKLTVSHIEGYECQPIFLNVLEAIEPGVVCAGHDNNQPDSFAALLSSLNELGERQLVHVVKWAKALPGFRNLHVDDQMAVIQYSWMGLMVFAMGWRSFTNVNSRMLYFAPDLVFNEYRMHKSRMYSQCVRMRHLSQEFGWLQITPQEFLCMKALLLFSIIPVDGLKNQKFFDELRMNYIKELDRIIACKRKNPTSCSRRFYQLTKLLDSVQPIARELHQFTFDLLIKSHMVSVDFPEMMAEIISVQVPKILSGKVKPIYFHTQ

The target of the first assay is Androgen Receptor/SRC-1 Co-activator, AR (gene 367) (UniProt P10275). Nature of the assay: OT_AR_ARSRC1_0960: Odyssey Thera (OT) 16-hour HEK293T Protein-Complementation Assay for Androgen Receptor/SRC-1 Co-activator (AID 2283353).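 Note: actives raise the signal above DMSO so potency reflects increased AR and SRC-1 complex.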 Summed up:
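Stable HEK293T line carries AR and SRC-1 each linked to a Venus fragment; chemicals are applied for 16 h, cells imaged at two wavelengths, and the 488 nm nucleus/cytoplasm ratio is taken as the signal, rising relative to DMSO.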
Take `O=C(Oc1ccccc1)c1cccc(C(=O)Oc2ccccc2)c1`: the molecule was classed as inactive. The same measure, in the same setting: for `NCCOCCOCCN` the value was “inactive”. On the same count and under the same terms, under `C=CCCCCCCCCCCCC` stands “inactive”. The same measure, in the same setting: under `CCOCCOCCO` stands “inactive”. One may read the AC50 as the concentration giving half of the maximal activity seen. `C#CC(O)C(CC)CCCC` (stereo unspecified): the AC50 was 72.6 µM (active).

The target is the same in a further assay. Nature of the assay: OT_AR_ARSRC1_0480: Odyssey Thera (OT) 8-hour HEK293T Protein-Complementation Assay for Androgen Receptor/SRC-1 Co-activator (AID 2283354).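 Note: hits raise the complementation signal above DMSO so AC50 marks enhancers.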 The procedure, abridged:
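After 8 h dosing, stably expressing HEK293T cells with split-Venus AR/SRC-1 fusions were imaged (488, 635nm). The 488nm N/C ratio per image gave the endpoint, analysed in the positive direction against DMSO.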
For `O=C(Oc1ccccc1)c1cccc(C(=O)Oc2ccccc2)c1`, the molecule was classed as inactive. Still for that read-out and setting: under `NCCOCCOCCN` stands “inactive”; under `C=CCCCCCCCCCCCC`, “inactive”; under `CCOCCOCCO`, “inactive”. As for `C#CC(O)C(CC)CCCC` (stereo unspecified), the AC50 was 93.7 µM (active).

For a further assay, the target named is Estrogen receptor beta (Homo sapiens) (UniProt Q92731). Nature of the assay: OT_ER_ERbERb_0480: Odyssey Thera (OT) 8-hour HEK293T Protein-Complementation Assay for Estrogen Receptor-beta/-beta Homodimer (AID 2283357).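 Note: active means signal gain over DMSO baseline.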 Summed up: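 Fluorescence gain from complemented reporter fragments on ER-beta LBD homodimer in HEK293T was quantified against DMSO controls after 8 h treatment, fixation in 4% formaldehyde and Draq5 staining.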
Estrogen receptor beta (Homo sapiens), sequence (Q92731 whole entry, looked up, the tested form may be a part): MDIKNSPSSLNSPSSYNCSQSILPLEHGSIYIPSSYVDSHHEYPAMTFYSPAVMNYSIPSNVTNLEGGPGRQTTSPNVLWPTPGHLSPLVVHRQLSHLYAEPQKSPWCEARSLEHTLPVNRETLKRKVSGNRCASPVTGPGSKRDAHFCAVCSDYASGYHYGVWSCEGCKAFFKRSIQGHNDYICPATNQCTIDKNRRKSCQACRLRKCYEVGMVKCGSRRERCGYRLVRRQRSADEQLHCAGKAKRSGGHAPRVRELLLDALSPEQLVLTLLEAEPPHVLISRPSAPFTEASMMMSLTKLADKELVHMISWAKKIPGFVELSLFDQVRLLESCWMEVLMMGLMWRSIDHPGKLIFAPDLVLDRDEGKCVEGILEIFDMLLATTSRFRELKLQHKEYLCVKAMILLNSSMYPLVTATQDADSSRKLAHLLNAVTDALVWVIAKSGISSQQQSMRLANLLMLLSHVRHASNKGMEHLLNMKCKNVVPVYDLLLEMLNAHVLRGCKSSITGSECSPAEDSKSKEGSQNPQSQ
In the case of `O=C(Oc1ccccc1)c1cccc(C(=O)Oc2ccccc2)c1`, the molecule was called inactive. The same measure, in the same setting: under `NC=O` stands “inactive”.

`NCCOCCOCCN`: the call was inactive. The same measure, in the same setting: under `CCCCC(CC)CO` (stereo unspecified) stands “inactive”. Regarding `C=CCCCCCCCCCCCC`, the molecule was called inactive. Same read-out and setting: for `O=C(O)c1cccnc1` the value was “inactive”; for `CO[C@@H]1COCC[C@@H]1N[C@@H]1CC[C@@](C(=O)N2CCc3ncc(C(F)(F)F)cc3C2)(C(C)C)C1`, “inactive”. On the same count and under the same terms, for `CC(=O)OCC(COC(C)=O)OC(C)=O` the value was “inactive”; for `CC(C)(C)c1ccccc1`, “inactive”; for `CC(COCC(C)OC(=O)c1ccccc1)OC(=O)c1ccccc1` (stereo unspecified), “inactive”.

As for `CC(N)=O`, the molecule was called inactive. The same measure, in the same setting: under `O=C1O[C@H]([C@H](O)CO)C(O)=C1O` stands “inactive”; under `CCCCCCC(C=O)=Cc1ccccc1`, “inactive”; under `Oc1ccccc1O`, “inactive”. On the same count and under the same terms, for `CC(C)c1cccc(C(C)C)c1NC(=O)NS(=O)(=O)c1cc(C(C)(C)O)co1` the value was “inactive”; for `C/C=C/C=C/C(=O)O`, “inactive”; for `Cc1cn([C@H]2C=C[C@@H](CO)O2)c(=O)[nH]c1=O`, “inactive”. On to `C#CC(O)C(CC)CCCC` (stereo unspecified), for which the molecule was classed as inactive. For `C=CCc1ccc(OC)c(OC)c1`, the molecule was called inactive. Still for that read-out and setting: for `C/C=C/c1ccc(OC)cc1` the value was “inactive”; for `CC(=O)OC1CC(C)OC(C)O1` (stereo unspecified), “inactive”.
